The panel holds about 79,000 compounds, 15% with a hit somewhere; the sample as a whole holds those more often. The source made the active and inactive calls. Rule as the data show it: active = growth inhibition above about 70%; inactive = the rest.
Tests used:
[1] = NCI Yeast Anticancer Drug Screen. Data for the rad50 strain (AID 155);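 also: 0% = growth of vehicle-only cultures of the same strain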; settings: S. cerevisiae rad50 strain growth inhibition; at 50.0 µM; active compounds read high
Procedure, shortened: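 Vehicle-treated cultures provide the reference for the growth inhibition reported for compound-exposed, repair-deficient yeast.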

[2] = NCI Yeast Anticancer Drug Screen. Data for the mec2-1 strain (AID 157); settings: S. cerevisiae mec2-1 strain, at 50.0 µM, active compounds read high
Procedure, shortened: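 Using mec2-1 yeast: add compound, measure growth, express inhibition versus vehicle-treated cultures.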

[3] = NCI Yeast Anticancer Drug Screen. Data for the sgs1 mgt1 strain (AID 161);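 also: 0% = growth of cultures given vehicle only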; settings: S. cerevisiae sgs1 mgt1 strain, at 50.0 µM, active compounds read high
Procedure, shortened: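 Compounds are added to genetically altered yeast, and growth is compared with cultures given vehicle alone to give percent inhibition.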

[4] = NCI Yeast Anticancer Drug Screen. Data for the cln2 rad14 strain (AID 165);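 also: 0% = growth equal to vehicle treated cultures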; settings: S. cerevisiae cln2 rad14 strain, at 50.0 µM, active compounds read high
Procedure, shortened: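 Yeast strain cln2 rad14, bearing defects in cell cycle control and DNA repair, serves as the test system; values reflect growth inhibition compared with vehicle.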

[5] = NCI Yeast Anticancer Drug Screen. Data for the bub3 strain (AID 167); settings: S. cerevisiae bub3 mutant strain, at 50.0 µM, active compounds read high
Procedure, shortened: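 Mutant yeast screening strain plus compound; vehicle-treated cultures serve as the 0% inhibition reference.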

[6] = NCI Yeast Anticancer Drug Screen. Data for the mlh1 rad18 strain (AID 175); settings: S. cerevisiae mlh1 rad18 strain growth inhibition; at 50.0 µM; active compounds read high
Procedure, shortened: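 Steps: expose repair-defective yeast to compound; measure growth; express inhibition against vehicle-treated controls.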

Structure (SMILES)	growth inhibition [1]	growth inhibition [2]	growth inhibition [3]	growth inhibition [4]	growth inhibition [5]	growth inhibition [6]
CC(=O)C1=C(O)/C(=C/c2ccccc2)NC1=O	8.05% (inactive)	5.15% (inactive)	-6.3% (inactive)	-35.5% (inactive)	-13.2% (inactive)	-3.2% (inactive)
Cc1[nH]c(/N=C/c2ccc(N(C)C)cc2)c(C#N)c1C	-10.1% (inactive)	-0.6% (inactive)	-18.4% (inactive)	-8% (inactive)	-5.75% (inactive)	-7.75% (inactive)
O=C(O)C1(Nc2ccc(Cl)cc2)CCCC1	14.3% (inactive)	-6.75% (inactive)	-12.6% (inactive)	-1.45% (inactive)	9.65% (inactive)	11.6% (inactive)
CC(C)CCCC(C)C1CCC2C3CC=C4CC(OC(=O)C(Cl)(Cl)Cl)CCC4(C)C3CCC12C (stereo not given)	-7.65% (inactive)	-7.55% (inactive)	-0.7% (inactive)	-27.1% (inactive)	-28.1% (inactive)	-5.4% (inactive)
O=C1/C(=C2\CCc3ccccc32)Cc2ccccc21	14.1% (inactive)	5.65% (inactive)	-4.2% (inactive)	-1.7% (inactive)	34.6% (inactive)	8.15% (inactive)
O=C(N=C1SCCN1C(=O)C(C(F)(F)F)C(F)(F)F)C(C(F)(F)F)C(F)(F)F	-20.6% (inactive)	-3.5% (inactive)	4.95% (inactive)	28.4% (inactive)	2.3% (inactive)	-36.9% (inactive)
CC(C)CCCC(C)C1CCC2C3C(O)CC4CCCCC4(C)C3CCC12C (stereo not given)	96.7% (active)	97.8% (active)	98% (active)	95.2% (active)	95.7% (active)	97.9% (active)
O=C(OCc1ccccc1CN1CCCC1)c1ccc([N+](=O)[O-])cc1Cl	-13% (inactive)	-15.8% (inactive)	-13.7% (inactive)	-52.7% (inactive)	-0.9% (inactive)	-54.8% (inactive)
NC(=O)N=C(NC(N)=O)NC(N)=O	-17.1% (inactive)	-21.5% (inactive)	-10.2% (inactive)	-18.3% (inactive)	-6.85% (inactive)	-17.1% (inactive)
CCOC(=O)c1ccc(-c2ccc(C(=O)OCC)cc2[N+](=O)[O-])c([N+](=O)[O-])c1	14.8% (inactive)	12.8% (inactive)	11.8% (inactive)	17% (inactive)	9.7% (inactive)	15% (inactive)
CC1(C)OCC(C2OC3OC(C)(C)OC3/C2=N/NC(=O)c2cc3cc(OCc4ccccc4)ccc3[nH]2)O1 (stereo not given)	82.5% (active)	90.8% (active)	39.6% (inactive)	92.2% (active)	84.3% (active)	86% (active)
O=C(O)c1ccc([N+](=O)[O-])c(P(=O)(O)O)c1	-5.95% (inactive)	-7% (inactive)	-12.2% (inactive)	-42.8% (inactive)	-29.6% (inactive)	-3.5% (inactive)
COC(=O)CC1NC(=O)[C@]1(C)[C@H](C)O (stereo not given in full)	-37.1% (inactive)	-16.2% (inactive)	-33% (inactive)	-14.3% (inactive)	-48.4% (inactive)	-48.9% (inactive)
COc1ccc(N=Cc2ccc([N+](=O)[O-])cc2)cc1	27.9% (inactive)	0.75% (inactive)	15.2% (inactive)	-22.4% (inactive)	9.9% (inactive)	36.1% (inactive)
NS(=O)(=O)c1ccc(NC(=O)Nc2cccc(C(F)(F)F)c2)cc1	23.9% (inactive)	2.55% (inactive)	12.8% (inactive)	12.3% (inactive)	23.8% (inactive)	9.85% (inactive)
CCCCCCCCCCCCCCCCOCC(CCl)OP(=O)(O)OP(=O)(O)OCC1OC(n2ccc(N)nc2=O)C(O)C1O (stereo not given)	-33.3% (inactive)	-38.9% (inactive)	15.1% (inactive)	-35% (inactive)	-37.4% (inactive)	-95.4% (inactive)
COC1OC(CO)C(OC(C)=O)C(OC(C)=O)C1OC(C)=O (stereo not given)	-2.05% (inactive)	16.5% (inactive)	2.9% (inactive)	-14.5% (inactive)	12.6% (inactive)	1.8% (inactive)
Cc1nc(N(C)C)oc(=O)c1Cc1ccccc1	-0.9% (inactive)	18.6% (inactive)	17.4% (inactive)	-8.8% (inactive)	20.6% (inactive)	6.2% (inactive)
COc1cccc(/C=N/O)c1OC	6.75% (inactive)	4.25% (inactive)	2.6% (inactive)	8.55% (inactive)	-1.85% (inactive)	2% (inactive)
CC1(C)OC2COC(CNS(C)(=O)=O)C2O1 (stereo not given)	12.2% (inactive)	-12.2% (inactive)	-9.2% (inactive)	5.1% (inactive)	2.85% (inactive)	28.4% (inactive)

Structure (SMILES)	growth inhibition [1]	growth inhibition [2]	growth inhibition [3]	growth inhibition [4]	growth inhibition [5]	growth inhibition [6]
Clc1ccc(N[P+](c2ccccc2)(c2ccccc2)c2ccccc2)cc1.[Cl][Fe]([Cl])([Cl])[Cl]	39.3% (inactive)	12% (inactive)	45.4% (inactive)	5% (inactive)	5.8% (inactive)	17.8% (inactive)
CCN(CC)c1ccc(N=C2C=C(C(=O)Nc3ccc(S(C)(=O)=O)cc3)C(=O)c3ccccc32)c(C)c1	-15.8% (inactive)	-29.5% (inactive)	2.55% (inactive)	6.6% (inactive)	-4.2% (inactive)	-17.2% (inactive)
Cc1cccc(C)c1-n1c(C)nc2[nH]cc(C)c2c1=N	6.35% (inactive)	-6.25% (inactive)	4.55% (inactive)	5.1% (inactive)	17.1% (inactive)	8.95% (inactive)
Cc1cccnc1Br	-25.2% (inactive)	-9.85% (inactive)	-5.05% (inactive)	-29.6% (inactive)	-5.65% (inactive)	-26.1% (inactive)
CCNC1CC(C(C)(C)NCC)CC=C1C (stereo not given)	-31.4% (inactive)	-25.2% (inactive)	-38.7% (inactive)	-15.4% (inactive)	-46.9% (inactive)	-55.2% (inactive)
C1=C2/CC[C@H](Sc3ccccc3)[C@H]2C2(CCCCC/1)OCCO2	13.8% (inactive)	-19% (inactive)	-6.45% (inactive)	-1.05% (inactive)	13.2% (inactive)	-4.05% (inactive)
COC(=O)C12c3ccccc3C(c3ccccc31)c1c(N=O)ccc(NO)c12	99.2% (active)	99.3% (active)	99.1% (active)	98.7% (active)	99% (active)	99% (active)
CNc1nc(C(F)(F)F)nc2[nH]ncc12	5.15% (inactive)	17.9% (inactive)	-7.65% (inactive)	-16.9% (inactive)	-20.6% (inactive)	-20.9% (inactive)
NS(=O)(=O)c1ccc(NC(=O)Nc2ccc(Cl)cc2[N+](=O)[O-])cc1	-9.5% (inactive)	18.6% (inactive)	30.1% (inactive)	-16.7% (inactive)	29.9% (inactive)	30.4% (inactive)
OCc1ccccc1CN1CCCC1	8.65% (inactive)	1.15% (inactive)	17.8% (inactive)	-40.1% (inactive)	8.1% (inactive)	-14.3% (inactive)
C=CC(C)c1cccc(C=O)c1O (stereo not given)	0.3% (inactive)	-7.3% (inactive)	-0.3% (inactive)	-32% (inactive)	17.8% (inactive)	15.2% (inactive)
O=C(NN1C(=O)C(Cl)C1c1cccc(O)c1)c1ccccc1O (stereo not given)	-47.5% (inactive)	-34% (inactive)	-32.8% (inactive)	5.55% (inactive)	-29.2% (inactive)	-39.1% (inactive)
C=CCSCC1Nc2cc(Cl)c(S(N)(=O)=O)cc2S(=O)(=O)N1C (stereo not given)	22.8% (inactive)	12.8% (inactive)	8.05% (inactive)	20.1% (inactive)	-3.75% (inactive)	2.25% (inactive)
O=Nc1ccc(Cl)cc1	-7.1% (inactive)	28.9% (inactive)	-10.3% (inactive)	7.15% (inactive)	14.9% (inactive)	8.45% (inactive)
OC(CCN1CCC2CCC(C2)C1)(c1ccccc1)c1ccco1 (stereo not given)	7.75% (inactive)	-3.15% (inactive)	-5.25% (inactive)	-15.6% (inactive)	-0.05% (inactive)	-4.75% (inactive)
CCCCCCCC(CCCCCCC)(C(=O)OCC)C(=O)OCC	7.1% (inactive)	-1.65% (inactive)	9.1% (inactive)	-37.5% (inactive)	0.25% (inactive)	0.9% (inactive)
CCCCCCCCCCCCCCCC1=NN(c2ccccc2)C(=O)C1N=Nc1ccccc1 (stereo not given)	8.2% (inactive)	-8.95% (inactive)	-0.75% (inactive)	-10.2% (inactive)	-3.3% (inactive)	2.05% (inactive)
C1=C(c2ccccc2)CC(c2ccc(-c3ccccc3)cc2)=C1	6.9% (inactive)	1.15% (inactive)	1.55% (inactive)	-27.6% (inactive)	-10.2% (inactive)	16.4% (inactive)
O=C(O)c1cc(=O)c2cc(Cl)ccc2[nH]1	-15.5% (inactive)	-12.2% (inactive)	-17.1% (inactive)	-19% (inactive)	-9.9% (inactive)	-1.55% (inactive)
O=C1OCC(CN2CCC(n3c(=O)[nH]c4ccccc43)CC2)=C1c1ccccc1	-12.2% (inactive)	-4.65% (inactive)	-7.15% (inactive)	-25.7% (inactive)	-10.6% (inactive)	-35.9% (inactive)
